Reference: PubChem BioAssay AID1159580 (chemical genetic matrix, 2015)
Hit rate of the full screen: of about 5,500 compounds, about 2,000 (36%) were called active. Not shown: some 18% with an inconclusive outcome. Rule as the data show it: active = normalized growth mostly below about 0.91 (no sharp cut-off); inconclusive = no clear call, values can overlap the other calls; inactive = mostly above about 0.92. The list shows a part of the results.

Test: chemical genetic growth profiling, strain panel (AID 1159580);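 also: tested at 20 µM; growth read once vehicle control cultures reached saturation at 30 °C; 1 = growth at the plate median or of vehicle wells; lower values mean less growth of the strain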
Details: S. cerevisiae deletion strains, growth OD

Measured: normalized growth

CC(=O)Oc1c(C)cccc1C(=O)O
inactive: locus YAL013W, strain DEP1, hits give low values 1.01 | locus YAL021C, strain ccr4, hits give low values 0.989 | locus YAL026C, strain drs2, hits give low values 1.01 | locus YAL030W, strain snc1, hits give low values 0.992 | locus YBL061C, strain skt5, hits give low values 1.01 | locus YBR009C, strain hhf1, hits give low values 1.01 | locus YBR021W, strain FUR4, hits give low values 0.989 | locus YBR023C, strain chs3, hits give low values 1 | locus YBR171W, strain sec66, hits give low values 1.02 | locus YBR229C, strain ROT2, hits give low values 0.988 | locus YBR231C, strain swc5, hits give low values 1.02 | locus YBR279W, strain paf1, hits give low values 1.01 | locus YCL011C, strain gbp2, hits give low values 1.01 | locus YCL016C, strain dcc1, hits give low values 0.998 | locus YCL029C, strain bik1, hits give low values 1.01 | locus YCL061C, strain MRC1, hits give low values 1.01 | locus YCL069W, strain vba3, hits give low values 1.01 | locus YCR088W, strain abp1, hits give low values 1.02 | locus YDL005C, strain med2, hits give low values 1.02 | locus YDL035C, strain GPR1, hits give low values 1.01 | locus YDL040C, strain nat1, hits give low values 1 | locus YDL074C, strain BRE1, hits give low values 1 | locus YDL101C, strain DUN1, hits give low values 1.01 | locus YDL134C, strain PPH21, hits give low values 1.01 | locus YDL185W, strain tfp1, hits give low values 0.999 | locus YDL192W, strain arf1, hits give low values 1.02 | locus YDR001C, strain nth1, hits give low values 1.01 | locus YDR069C, strain doa4, hits give low values 1.01 | locus YDR101C, strain arx1, hits give low values 1.02 | locus YDR137W, strain rgp1, hits give low values 0.985 | locus YDR150W, strain NUM1, hits give low values 1.01 | locus YDR159W, strain sac3, hits give low values 0.981 | locus YDR162C, strain NBP2, hits give low values 1 | locus YDR195W, strain ref2 0.994 | locus YDR297W, strain sur2, hits give low values 0.987 | locus YDR318W, strain mcm21, hits give low values 1.02 | locus YDR334W, strain swr1, hits give low values 1.01 | locus YDR335W, strain msn5, hits give low values 0.989 | locus YDR388W, hits give low values 1.01 | locus YDR392W, strain spt3, hits give low values 0.957 | locus YDR502C, strain sam2, hits give low values 1.02 | locus YEL003W, strain gim4, hits give low values 1.03 | locus YEL037C, strain rad23, hits give low values 1.02 | locus YEL061C, strain CIN8 (second series), hits give low values 1.01 | locus YEL061C, strain CIN8, hits give low values 0.995 | locus YER015W, strain faa2, hits give low values 1.01 | locus YER016W, strain bim1, hits give low values 0.984 | locus YER110C, hits give low values 1.02 | locus YER111C, strain swi4, hits give low values 1.02 | locus YER155C, strain BEM2 (second series), hits give low values 1.01 | locus YER155C, strain BEM2, hits give low values 1.01 | locus YER167W, strain BCK2, hits give low values 1.01 | locus YFR010W, strain ubp6, hits give low values 1.02 | locus YGL078C, strain dbp3, hits give low values 1.01 | locus YGL086W, strain mad1, hits give low values 1.01 | locus YGL167C, strain pmr1, hits give low values 1.01 | locus YGL173C, strain kem1, hits give low values 1.02 | locus YGL227W, strain vid30, hits give low values 1.01 | locus YGL240W, strain doc1, hits give low values 0.971 | locus YGL248W, strain PDE1, hits give low values 1.01 | locus YGL253W, strain hxk2, hits give low values 1.01 | locus YGR078C, strain PAC10, hits give low values 1 | locus YGR135W, strain pre9, hits give low values 1 | locus YGR229C, strain SMI1, hits give low values 1.02 | locus YGR252W, strain gcn5, hits give low values 1 | locus YHR013C, strain ard1, hits give low values 1.01 | locus YHR027C, strain rpn1, hits give low values 0.991 | locus YHR030C, strain SLT2, hits give low values 1.01 | locus YHR079C, strain IRE1 (second series), hits give low values 1 | locus YHR094C, strain hxt1, hits give low values 1.01 | locus YHR129C, strain ARP1, hits give low values 1.01 | locus YHR142W, strain chs7, hits give low values 1.02 | locus YHR200W, strain rpn10, hits give low values 1.02 | locus YIL066C, strain RNR3, hits give low values 1.01 | locus YIL073C, strain SPO22, hits give low values 1.05 | locus YIL125W, strain kgd1, hits give low values 1.01 | locus YIR030C, strain dcg1, hits give low values 1.01 | locus YJL092W, strain hpr5, hits give low values 1.01 | locus YJL095W, strain BCK1 (second series), hits give low values 0.977 | locus YJL095W, strain BCK1, hits give low values 1.01 | locus YJL115W, strain asf1, hits give low values 1.02 | locus YJL129C, strain trk1, hits give low values 1.04 | locus YJL134W, strain LCB3, hits give low values 1.01 | locus YJL154C, strain vps35, hits give low values 1 | locus YJL164C, strain tpk1, hits give low values 0.997 | locus YJL166W, strain qcr8, hits give low values 1 | locus YJL168C, strain set2, hits give low values 1.01 | locus YJL187C, strain SWE1 (second series), hits give low values 1.01 | locus YJL187C, strain SWE1, hits give low values 0.983
